# Assay outcomes deposited in PubChem by several laboratories.
# ALR H2O2 inh = inhibitors of human sulfhydryl oxidase ALR. 3.8% of 290,000 active. inhibition, % (test concentration not listed). purified ALR, DTT oxidation, H2O2 HRP-luminol luminescence;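 active = mean replicate inhibition above about 79%, with every replicate also reaching it, limit read from the data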
# CHT allo act = allosterically activates the human high affinity choline transporter; Q9GZV3; CHT-expressing cells, membrane potential dye, choline EC20; hits give high values; LV-AA mutant CHT in HEK293 cells; B-score at 10 µM; 0.49% of 310,000 active; AID 488977;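 active = initial fluorescence not abnormally high and integrated response B-score, plate-corrected, over 3 SD above library mean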
# PREPL inh = inhibits the human prolyl oligopeptidase-like enzyme. recombinant PREPL, fluorescence polarization activity-based probe. 0.68% of 320,000 active. inhibition, % at 5.96 µM. Q4J6C6; in the data active = inhibition above about 43%;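 also: 0% = enzyme with DMSO and 100% = wells lacking enzyme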
# Target sequence (Q4J6C6 whole entry, looked up): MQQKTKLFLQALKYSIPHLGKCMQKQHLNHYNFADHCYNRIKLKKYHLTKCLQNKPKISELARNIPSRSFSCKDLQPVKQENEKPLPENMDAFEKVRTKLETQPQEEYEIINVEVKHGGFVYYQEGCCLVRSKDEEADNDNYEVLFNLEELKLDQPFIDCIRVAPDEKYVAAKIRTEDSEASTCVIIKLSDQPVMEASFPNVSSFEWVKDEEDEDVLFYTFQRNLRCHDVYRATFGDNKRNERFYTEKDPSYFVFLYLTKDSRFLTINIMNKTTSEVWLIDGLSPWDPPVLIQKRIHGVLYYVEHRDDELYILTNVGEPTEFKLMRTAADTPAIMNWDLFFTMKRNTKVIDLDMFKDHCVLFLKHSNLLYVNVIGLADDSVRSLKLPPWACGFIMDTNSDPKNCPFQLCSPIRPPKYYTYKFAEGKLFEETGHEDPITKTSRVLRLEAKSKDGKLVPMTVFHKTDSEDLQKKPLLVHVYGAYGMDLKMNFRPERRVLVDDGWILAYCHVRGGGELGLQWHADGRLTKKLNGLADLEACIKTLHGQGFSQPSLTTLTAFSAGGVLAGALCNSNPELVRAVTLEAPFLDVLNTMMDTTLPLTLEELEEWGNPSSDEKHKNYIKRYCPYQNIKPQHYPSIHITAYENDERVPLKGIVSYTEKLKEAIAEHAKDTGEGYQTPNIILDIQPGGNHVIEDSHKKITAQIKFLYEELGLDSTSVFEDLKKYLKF
# CHT block = human CHT choline transport inhibition | Q9GZV3 | CHT-expressing cells, membrane potential dye, choline response; hits give low values | B-score at 10 µM | 0.86% of 310,000 active;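 active = B-score over 3 SD under the library average, and starting fluorescence ratio not unusually high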;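 also: choline stimulus applied at its EC90 after an EC20 pre-addition; B-score computed on integrated fluorescence ratio after choline addition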
# AI-2 QS modul = Vibrio harveyi AI-2 quorum sensing modulation; Vibrio harveyi JMH597 AI-2 luminescence/OD600 ratio, 9 h; hits give low values; strain lacks LuxN and CqsS sensors; 0 = neutral-control median; activity change, % at 7.5 µM; 0.4% of 300,000 active; in the data active = activity change below about -75%, passing the limit was not always enough;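 also: luminescence divided by OD600 gain over 9 h not by final OD600 alone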
# CHT inh conf = confirmation of human choline transporter CHT inhibitors; shares compounds with CHT block; CHT-expressing cells, choline membrane potential dye; LV-to-AA substituted CHT, HEK293 cells; CHT activity remaining % of control (hits give low values), % at 10 µM; 70% of 2,400 active; AID 493221;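 active = choline transporter activity left, mean of duplicates at 10 µM, below buffer-only control mean minus 3 SD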;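 also: depolarization triggered by choline at its EC90 following an EC20 pre-addition; 0% = hemicholinium-3 full block and 100% = buffer-only control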
# HEK293 MPD ctr = CHT inhibitor counter-screen hit in parental HEK293 cells | membrane potential ratio readout (active if shifted either direction beyond buffer ±3SD; no single direction) at 10 µM | shares compounds with CHT block | 4% of 2,400 active | membrane potential dye, choline response; active = decrease or increase beyond buffer ±3SD;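 also: parental cells lack the transporter so any hit is non-specific; ratio is peak minus trough fluorescence over baseline after EC90 choline challenge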
# Starred values were filed as active, the others as inactive; i = inactive; u = inconclusive; x = not tested or not shown. Most compounds without a hit are left out; they make up all but 5% or so of the library.
SMILES,ALR H2O2 inh,CHT allo act,PREPL inh,CHT block,AI-2 QS modul,CHT inh conf,HEK293 MPD ctr
O=C(c1ccc2c(c1)OCO2)N1CCN(S(=O)(=O)c2ccc(Br)cc2Cl)CC1,-5,x,4,x,x,x,x
CCC(CC)Nc1ccc(C(CC(N)=O)NC(=O)c2ccccc2)cc1[N+](=O)[O-] (stereo unspecified),17,i,18,-5.1*,-1,41%*,i
Cc1ccc([N+](=O)[O-])cc1N,1,i,18,i,0,x,x
COc1ccc2c(ccc[n+]2CC(=O)c2ccccc2)c1,11,i,x,i,1,x,x
c1ccc(-n2ncc3c(N4CCN(CCOc5cccc6ccccc56)CC4)ncnc32)cc1,x,i,-7,i,26,x,x
Cc1ccc(S(=O)(=O)Oc2ccccc2/C=C2\SC(=O)NC2=O)cc1,-1,i,-19,-5.6*,31,49%*,i
CCc1c(C)nc2ncnn2c1N1CCN(S(=O)(=O)c2ccc(OC)cc2)CC1,-3,i,-11,-6.3*,2,50%*,i
O=C(CN1CCN(Cc2ccccc2)C1=O)NCc1ccc(Cl)cc1,5,i,-1,i,29,x,x
CCCn1c(SCC(=O)c2cc(C)n(-c3ccc4c(c3)OCO4)c2C)n[nH]c1=O,x,i,-6,-5.5*,15,i,i
Cn1c(NC(=O)CCC2CCCCC2)cc(=O)n(C)c1=O,44,i,-1,-6.4*,12,i,i
O=C(CCc1ccccn1)N1CCCC(CNS(=O)(=O)c2cccs2)C1 (stereo unspecified),4,i,8,i,2,x,x
CCN(C(=O)c1ccc2c(=O)n3c(nc2c1)CCCCC3)c1cc(OC)ccc1OC,-9,i,4,i,18,x,x
CCN(C(=O)Cn1cnc2ccccc2c1=O)C1CCS(=O)(=O)C1 (stereo unspecified),-14,i,-2,i,17,x,x
CCSC(=Nc1ccccc1)C1=C(O)COC1=O,-17,i,-1,i,8,x,x
Cc1cccc(C(=O)NC(=S)NNC(=O)c2cccs2)c1,99*,i,-6,-10*,u,36%*,i
N#CC(C#N)=c1ccc2c(c1)N1C3=C(CCCC3)CC3CCCCC31N=2 (stereo unspecified),-5,i,19,-11*,29,62%*,i
Cc1c(OCC(=O)N[C@@H](Cc2c[nH]c3ccccc23)C(=O)O)ccc2c1oc(=O)c1ccccc12,-4,i,4,i,9,x,x
COc1cc(C=O)ccc1OCCOCCOc1ccccc1Cl,-61,i,-9,-5.6*,14,63%*,i
Oc1cccc(-n2nnnc2SCc2ccccc2F)c1,4,i,-12,-6.3*,-4,57%*,i
N#Cc1ccccc1CN1C(=O)NC2(CCCCCC2)C1=O,0,i,1,i,11,x,x
COC(=O)c1sc2nc(C)nc(SCC(=O)Nc3sccc3C(N)=O)c2c1C,-2,x,2,x,x,x,x
CCc1ccccc1NC(=O)C1CCCC1,0,i,8,i,20,x,x
O=C(Cn1ncc2c3ccccc3n(Cc3ccccc3)c2c1=O)NCCCN1CCCC1,3,i,1,-9*,51,25%*,i
Cc1ccc(NC(=O)CN(C)C(=O)COC(=O)CNS(=O)(=O)c2ccc(Br)cc2Cl)cc1,-2,i,-1,-6.3*,13,67%*,i
Cc1ccccc1CNc1ccc(C(CC(N)=O)NC(=O)c2ccccc2)cc1[N+](=O)[O-] (stereo unspecified),2,i,-14,-5.4*,3,i,i
SMILES,ALR H2O2 inh,CHT allo act,PREPL inh,CHT block,AI-2 QS modul,CHT inh conf,HEK293 MPD ctr
CCOc1ccc(NS(=O)(=O)c2cnc(Cl)c(Cl)c2)cc1,4,i,5,i,12,x,x
O=C(NC1CCCCC1)C(c1ccc2ncccc2c1)N(Cc1ccc2c(c1)OCO2)C(=O)c1ccc2c(c1)OCCO2 (stereo unspecified),-12,i,8,-14*,6,30%*,i
COc1ccc(Br)cc1C(=O)NC(=S)Nc1ccc(Cl)c(C(=O)O)c1,11,i,-8,i,30,58%*,i
O=C(O)c1cnn(-c2nc(-c3ccc(Br)cc3)cs2)c1C(F)(F)F,-1,i,2,-8.9*,29,i,i
CCOc1ccccc1/C=C/C(=O)NCC(=O)N1CCC(N(C)C2CCCCC2C)CC1 (stereo unspecified),-1,i,2,-5.5*,17,11%*,i
O=c1oc2ccccc2c(O)c1Cc1cc(Cl)c2cccnc2c1O,-2,i,4,-7.3*,29,69%*,i
Oc1ccc(Oc2ncc(Cl)cc2Cl)cc1,99*,i,-1,-5.4*,15,59%*,i
CC(=O)N=C1C=CC(=CN(O)C(C)(C)Cc2ccccc2)C=C1,-10,i,5,i,0,x,x
Cc1ccc(NC(=O)COC(=O)CCOc2ccccc2C)cc1,-3,i,-14,i,12,x,x
CCC(=O)NC(c1cccs1)c1cc(Cl)c2cccnc2c1O (stereo unspecified),-8,i,2,i,30,x,x
CCOc1ncccc1C(=O)NCC1COc2ccccc2O1 (stereo unspecified),27,i,16,-5.2*,10,67%*,i
O=[N+]([O-])c1ccc(O)c(CSc2nnnn2-c2ccccc2)c1,x,i,7,-6.1*,10,30%*,i
O=C(C1Cc2ccccc2CN1S(=O)(=O)c1ccc(F)cc1)N1CCCCC1 (stereo unspecified),0,i,5,-6.3*,11,3.1%*,i
Cc1cccc(NC(=S)NNC(=O)Cc2ccccc2)c1,10,i,-6,i,-1,x,x
O=C(Cc1ccccc1Cl)Nc1cc(S(=O)(=O)N2CCOCC2)ccc1N1CCOCC1,1,x,12,x,x,x,x
COc1ccc(-c2cc(C(=O)NCCCN3CCOCC3)c3cc(C(C)C)ccc3n2)cc1,x,i,12,-7.4*,18,50%*,i
CCN(CC)CCCN1C=C2C(=O)C(C)(OC(=O)CCC(=O)OC)C(=O)C=C2C=C1C1CC1 (stereo unspecified),-19,i,8,-5.7*,2,45%*,i
COCCNC(=O)/C(C#N)=C/c1ccc(OCC(=O)NC2CCCCC2)cc1,-11,i,6,i,13,x,x
COc1ccc(S(=O)(=O)NCc2nc3nc(C)cc(C)n3n2)cc1OC,-18,i,-8,i,24,x,x
CCOC(=O)c1c(NC(=O)CSc2ncn[nH]2)sc(C)c1C,x,i,-7,-6.7*,28,i,i
